Measurements reported in PubChem BioAssay (EPA / NIEHS).
Activity calls are given as the source filed them. The calls were made as follows: active = hit-call score of the fitted dose curve at least 0.9, where 1 is the maximum; inactive = score below 0.9.

Columns and labels:
Details in all cases: mRNA level, 48 h; actives raise or lower the signal
[1] = read-out: BCL2L11 (gene 10018); assay: LTEA_HepaRG_BCL2L11: Life Technologies and Expression Analysis (LTEA) Assay for Bcl-2 (BCL2L11) gene using HepaRG (AID 2283473)
Outline: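 Read-out is BCL2L11 transcript level by qRT-PCR, normalized to three housekeeping genes and fitted bidirectionally against 0.5% DMSO vehicle. HepaRG cells received chemicals for 48 h in serum-free induction medium, 100 uM down in half-log dilutions.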

[2] = read-out: Apolipoprotein A-V (APOA5) gene, APOA5 (gene 116519); assay: LTEA_HepaRG_APOA5: Life Technologies and Expression Analysis (LTEA) Assay for Apolipoprotein A-V (APOA5) gene using HepaRG (AID 2283474)
Outline: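 Readout is APOA5 transcript level by qRT-PCR on Fluidigm dynamic arrays, normalized to three housekeeping genes. HepaRG cultures received chemicals for 48 h at up to 100 uM (half-log steps, 0.5% DMSO), with gain or loss scored relative to DMSO.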

[3] = read-out: Apoptosis regulator Bcl-2 (Homo sapiens) (UniProt P10415); assay: LTEA_HepaRG_BCL2: Life Technologies and Expression Analysis (LTEA) Assay for Bcl-2 gene using HepaRG (AID 2283475)
Outline: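 qRT-PCR of BCL2 transcript, normalized to three housekeeping genes (ACTB, GAPDH, POLR2A), after 48 h chemical exposure of HepaRG cells; concentrations top 100 uM with half-log dilutions, 0.5% DMSO vehicle, duplicates; changes up or down fitted relative to vehicle.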

[4] = read-out: Bcl-2 (BID) gene, BID (gene 637); assay: LTEA_HepaRG_BID: Life Technologies and Expression Analysis (LTEA) Assay for Bcl-2 (BID) gene using HepaRG (AID 2283476)
Outline: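 Duplicate 48 h treatments of HepaRG cells in serum-free induction medium spanned 100 uM downward in half-log steps, 0.5% DMSO. Transcript change quantified by qRT-PCR against three housekeeping genes, fitted up or down versus DMSO.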

[5] = read-out: Caspase-3 (Homo sapiens) (UniProt P42574); assay: LTEA_HepaRG_CASP3: Life Technologies and Expression Analysis (LTEA) Assay for cysteine-aspartic acid protease (CASP3) using HepaRG (AID 2283477)
Outline: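 Read-out is CASP3 mRNA level by TaqMan qRT-PCR in human HepaRG cells after 48 h chemical exposure. Eight half-log concentrations topping at 100 uM were tested in 0.5% DMSO; gain or loss was fitted relative to DMSO.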

[6] = read-out: Cytochrome P450 (CYP24A1), CYP24A1 (gene 1591); assay: LTEA_HepaRG_CYP24A1: Life Technologies and Expression Analysis (LTEA) Assay for Cytochrome P450 (CYP24A1) using HepaRG (AID 2283478)
Outline: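 HepaRG, 48 h chemical exposure, 8-pt half-log CRC from 100 uM, 0.5% DMSO vehicle, duplicates. Endpoint: CYP24A1 mRNA by Fluidigm TaqMan qRT-PCR, normalized ACTB/GAPDH/POLR2A; gain/loss fit vs DMSO.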

[7] = read-out: Cytochrome P450 (CYP1A2), CYP1A2 (gene 1544); assay: LTEA_HepaRG_CYP1A2: Life Technologies and Expression Analysis (LTEA) Assay for Cytochrome P450 (CYP1A2) using HepaRG (AID 2283479)
Outline: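 CYP1A2 transcript induction or loss, quantified by Fluidigm qRT-PCR against three housekeeping genes, was fitted bidirectionally against 0.5% DMSO controls. Human HepaRG cells received eight half-log concentrations from 100 uM over 48 h.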

[8] = read-out: cysteine-aspartic acid protease (CASP8), CASP8 (gene 841); assay: LTEA_HepaRG_CASP8: Life Technologies and Expression Analysis (LTEA) Assay for cysteine-aspartic acid protease (CASP8) using HepaRG (AID 2283480)
Outline: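 qRT-PCR readout of CASP8 mRNA, normalized to three housekeeping genes, after 48 h chemical exposure of HepaRG cells; 8-point half-log series, top 100 uM, 0.5% DMSO vehicle. Bidirectional curve fitting against DMSO baseline.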

[9] = read-out: Cytochrome P450 (CYP2B6), CYP2B6 (gene 1555); assay: LTEA_HepaRG_CYP2B6: Life Technologies and Expression Analysis (LTEA) Assay for Cytochrome P450 (CYP2B6) using HepaRG (AID 2283481)
Outline: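 HepaRG cells plated 48 h, switched to serum-free induction medium, then dosed 48 h (8 points, half-log from 100 uM, 0.5% DMSO). RNA isolated; CYP2B6 expression measured by qRT-PCR; gain or loss fitted relative to DMSO.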

[10] = read-out: Cytochrome P450 2C19 (Homo sapiens) (UniProt P33261); assay: LTEA_HepaRG_CYP2C19: Life Technologies and Expression Analysis (LTEA) Assay for CYP2C19 using HepaRG (AID 2283482)
Outline: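 Transcript levels of CYP2C19 were quantified by qRT-PCR after HepaRG cells were treated for 48 hours with test chemicals up to 100 uM (eight half-log concentrations, 0.5% DMSO vehicle). Gain or loss of signal was fitted relative to DMSO.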

[11] = read-out: CYP2C8 (gene 1558); assay: LTEA_HepaRG_CYP2C8: Life Technologies and Expression Analysis (LTEA) Assay for CYP2C8 using HepaRG (AID 2283483)
Outline: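 HepaRG (human liver line), 48 h chemical exposure, 8-pt half-log series from 100 uM, 0.5% DMSO vehicle. Readout: CYP2C8 transcript by qRT-PCR, housekeeping-normalized. Bidirectional fit vs DMSO baseline.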

[12] = read-out: CYP2C9 (gene 1559); assay: LTEA_HepaRG_CYP2C9: Life Technologies and Expression Analysis (LTEA) Assay for CYP2C9 using HepaRG (AID 2283484)
Outline: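 HepaRG, 48 h dosing, 8-pt half-log series, top 100 uM, 0.5% DMSO vehicle. Read-out: CYP2C9 transcript by TaqMan qRT-PCR, housekeeping-normalized (ACTB/GAPDH/POLR2A). Gain or loss fitted vs DMSO baseline.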

[13] = read-out: CYP2E1 (gene 1571); assay: LTEA_HepaRG_CYP2E1: Life Technologies and Expression Analysis (LTEA) Assay for CYP2E1 using HepaRG (AID 2283485)
Outline: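 CYP2E1 transcript measured by Fluidigm qRT-PCR against three housekeeping genes in human HepaRG cells treated 48 h (top 100 uM, half-log steps, 0.5% DMSO vehicle). Gain or loss fitted relative to DMSO baseline.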

[14] = read-out: CYP4A11 (gene 1579); assay: LTEA_HepaRG_CYP4A11: Life Technologies and Expression Analysis (LTEA) Assay for CYP4A11 using HepaRG (AID 2283486)
Outline: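 HepaRG, 48 h chem exposure, 8 conc (100 uM top, half-log), 0.5% DMSO vehicle; qRT-PCR readout, housekeeping-gene normalized; bidirectional curve fit vs DMSO baseline.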

[15] = read-out: Cytochrome P450 3A4 (Homo sapiens) (UniProt P08684); assay: LTEA_HepaRG_CYP3A4: Life Technologies and Expression Analysis (LTEA) Assay for CYP3A4 using HepaRG (AID 2283487)
Outline: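 Differentiated HepaRG cells, plated 48 h, then dosed 48 h in serum-free induction medium with 0.5% DMSO, 8 half-log concentrations up to 100 uM, duplicate. CYP3A4 mRNA by qRT-PCR, normalized to ACTB/GAPDH/POLR2A; bidirectional fit versus DMSO.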

[16] = read-out: DNA damage-inducible transcript 3 (DDIT3), DDIT3 (gene 1649); assay: LTEA_HepaRG_DDIT3: Life Technologies and Expression Analysis (LTEA) Assay for DNA damage-inducible transcript 3 (DDIT3) using HepaRG (AID 2283488)
Outline: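 DDIT3 transcript was quantified by qRT-PCR with ACTB/GAPDH/POLR2A normalization after 48 h chemical treatment of differentiated HepaRG cells in 0.5% DMSO. Dosing was eight-point, half-log, top 100 uM, duplicate wells. Curves fitted bidirectionally versus DMSO.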

[17] = read-out: Pro-epidermal growth factor (Homo sapiens) (UniProt P01133); assay: LTEA_HepaRG_EGF: Life Technologies and Expression Analysis (LTEA) Assay for Epidermal growth factor (EGF) using HepaRG (AID 2283489)
Outline: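 HepaRG, 48 h dosing, 100 uM top, half-log x8, 0.5% DMSO. Readout: TaqMan qRT-PCR (Fluidigm array), housekeeping-normalized. Gain or loss of signal fit vs DMSO.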

[18] = read-out: Early growth response protein 1 (EGR1) transcription factor, EGR1 (gene 1958); assay: LTEA_HepaRG_EGR1: Life Technologies and Expression Analysis (LTEA) Assay for Early growth response protein 1 (EGR1) transcription factor using HepaRG (AID 2283490)
Outline: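 HepaRG, 48 h exposure, 8-pt half-log series from 100 uM, 0.5% DMSO vehicle; EGR1 transcript by TaqMan qRT-PCR (Fluidigm array), housekeeping-normalized; bidirectional fit relative to DMSO baseline.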

[19] = read-out: Ezrin (EZR), EZR (gene 7430); assay: LTEA_HepaRG_EZR: Life Technologies and Expression Analysis (LTEA) Assay for Ezrin (EZR) using HepaRG (AID 2283491)
Outline: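 EZR transcript levels came from Fluidigm qRT-PCR and were normalized to three housekeeping genes after 48 h chemical exposure of HepaRG cells. Dosing used an 8-point half-log series with a 100 uM top concentration in 0.5% DMSO, tested in duplicate; both directions were fitted versus vehicle.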

[20] = read-out: Cytochrome P450 3A7 (Homo sapiens) (UniProt P24462); assay: LTEA_HepaRG_CYP3A7: Life Technologies and Expression Analysis (LTEA) Assay for CYP3A7 using HepaRG (AID 2283492)
Outline: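 Human HepaRG liver cells, 48 h post-plating, switched to serum-free induction medium and exposed in duplicate for 48 h. Dosing: 100 uM top, half-log dilutions, 8 points, 0.5% DMSO vehicle. Read-out: CYP3A7 mRNA, gain or loss fitted against DMSO baseline.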

Sequence of Caspase-3 (Homo sapiens) (P42574 whole entry, looked up): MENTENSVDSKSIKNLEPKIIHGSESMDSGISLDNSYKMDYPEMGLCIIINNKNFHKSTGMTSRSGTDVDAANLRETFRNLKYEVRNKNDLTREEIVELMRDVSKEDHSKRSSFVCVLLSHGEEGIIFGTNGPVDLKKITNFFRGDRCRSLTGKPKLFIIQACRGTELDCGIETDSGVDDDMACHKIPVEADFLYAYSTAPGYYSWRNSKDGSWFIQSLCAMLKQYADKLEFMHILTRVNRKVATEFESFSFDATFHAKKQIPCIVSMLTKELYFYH
Sequence of Cytochrome P450 2C19 (Homo sapiens) (P33261 whole entry, looked up): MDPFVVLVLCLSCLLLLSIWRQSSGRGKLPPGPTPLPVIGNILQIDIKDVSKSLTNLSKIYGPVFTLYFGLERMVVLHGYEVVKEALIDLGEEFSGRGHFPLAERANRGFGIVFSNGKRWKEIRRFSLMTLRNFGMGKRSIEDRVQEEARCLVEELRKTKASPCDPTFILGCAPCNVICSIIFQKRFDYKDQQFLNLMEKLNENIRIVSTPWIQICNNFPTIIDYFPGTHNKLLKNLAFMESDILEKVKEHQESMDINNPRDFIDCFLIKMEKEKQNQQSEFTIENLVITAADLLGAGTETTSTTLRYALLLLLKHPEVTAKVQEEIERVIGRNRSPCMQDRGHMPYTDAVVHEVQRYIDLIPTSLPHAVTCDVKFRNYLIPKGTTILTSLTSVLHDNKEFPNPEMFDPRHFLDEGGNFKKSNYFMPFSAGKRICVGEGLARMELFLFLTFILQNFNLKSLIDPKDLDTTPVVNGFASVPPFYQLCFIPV
Sequence of Cytochrome P450 3A4 (Homo sapiens) (P08684 whole entry, looked up): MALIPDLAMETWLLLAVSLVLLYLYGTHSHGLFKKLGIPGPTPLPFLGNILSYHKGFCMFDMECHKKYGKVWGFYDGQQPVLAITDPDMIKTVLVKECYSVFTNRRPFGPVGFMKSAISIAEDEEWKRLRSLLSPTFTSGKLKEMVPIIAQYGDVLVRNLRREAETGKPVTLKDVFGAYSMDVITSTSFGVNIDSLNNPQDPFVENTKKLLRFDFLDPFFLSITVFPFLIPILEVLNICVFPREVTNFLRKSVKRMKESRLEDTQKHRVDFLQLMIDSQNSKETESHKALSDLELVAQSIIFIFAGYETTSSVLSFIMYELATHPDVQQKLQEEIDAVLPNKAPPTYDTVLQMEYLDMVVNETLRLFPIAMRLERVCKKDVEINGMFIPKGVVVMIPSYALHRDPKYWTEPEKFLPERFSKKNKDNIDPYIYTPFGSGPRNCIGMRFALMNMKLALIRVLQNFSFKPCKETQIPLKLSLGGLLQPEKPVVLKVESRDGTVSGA
Sequence of Apoptosis regulator Bcl-2 (Homo sapiens) (P10415 whole entry, looked up): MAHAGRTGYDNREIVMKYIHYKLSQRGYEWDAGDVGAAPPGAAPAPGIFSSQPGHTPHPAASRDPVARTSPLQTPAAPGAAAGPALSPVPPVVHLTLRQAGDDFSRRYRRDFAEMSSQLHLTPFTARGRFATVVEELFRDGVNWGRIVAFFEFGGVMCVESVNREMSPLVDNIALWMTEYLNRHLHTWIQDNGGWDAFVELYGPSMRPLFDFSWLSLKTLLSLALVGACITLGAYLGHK
Sequence of Cytochrome P450 3A7 (Homo sapiens) (P24462 whole entry, looked up): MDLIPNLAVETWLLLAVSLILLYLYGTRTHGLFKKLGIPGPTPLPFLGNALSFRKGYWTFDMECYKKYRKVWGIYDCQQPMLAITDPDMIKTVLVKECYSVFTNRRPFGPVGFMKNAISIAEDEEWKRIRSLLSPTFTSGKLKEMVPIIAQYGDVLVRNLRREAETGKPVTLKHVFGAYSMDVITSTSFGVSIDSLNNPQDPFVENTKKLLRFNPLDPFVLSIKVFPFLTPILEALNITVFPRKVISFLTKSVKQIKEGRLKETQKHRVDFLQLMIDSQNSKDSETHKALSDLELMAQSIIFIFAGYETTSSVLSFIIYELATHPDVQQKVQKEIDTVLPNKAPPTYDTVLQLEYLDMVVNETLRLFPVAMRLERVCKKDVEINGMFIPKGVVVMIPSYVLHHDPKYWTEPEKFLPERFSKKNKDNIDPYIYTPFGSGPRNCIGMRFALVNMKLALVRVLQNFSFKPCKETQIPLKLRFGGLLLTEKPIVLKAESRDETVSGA

## CCCN(CCOc1c(Cl)cc(Cl)cc1Cl)C(=O)n1ccnc1
[1]
  AC50: 12.7 µM (active)
[2]
  AC50: 39 µM (active)
[3]
  AC50: 28.9 µM (active)
[4]
  outcome: inactive
[5]
  outcome: inactive
[6]
  outcome: inactive
[7]
  AC50: 3.86 µM (active)
[8]
  outcome: inactive
[9]
  AC50: 31 µM (active)
[10]
  AC50: 36.8 µM (active)
[11]
  AC50: 28.4 µM (active)
[12]
  AC50: 31.9 µM (active)
[13]
  AC50: 14.6 µM (active)
[14]
  AC50: 18.2 µM (active)
[15]
  AC50: 36.2 µM (active)
[16]
  AC50: 24 µM (active)
[17]
  AC50: 12.1 µM (active)
[18]
  AC50: 27.9 µM (active)
[19]
  AC50: 31.1 µM (active)

## CCC(C)(C)C(=O)OC1=C(c2ccc(Cl)cc2Cl)C(=O)OC12CCCCC2
[1]
  outcome: inactive
[2]
  AC50: 50 µM (active)
[3]
  outcome: inactive
[4]
  outcome: inactive
[5]
  outcome: inactive
[6]
  outcome: inactive
[7]
  AC50: 50 µM (active)
[8]
  outcome: inactive
[9]
  outcome: inactive
[10]
  outcome: inactive
[11]
  outcome: inactive
[12]
  outcome: inactive
[13]
  AC50: 23.1 µM (active)
[14]
  outcome: inactive
[15]
  AC50: 25 µM (active)
[16]
  outcome: inactive
[17]
  outcome: inactive
[18]
  outcome: inactive
[19]
  outcome: inactive
[20]
  AC50: 25.5 µM (active)

## COP(=S)(OC)Oc1ccc([N+](=O)[O-])cc1
[1]
  outcome: inactive
[2]
  outcome: inactive
[3]
  outcome: inactive
[4]
  outcome: inactive
[5]
  outcome: inactive
[6]
  outcome: inactive
[7]
  AC50: 32.8 µM (active)
[8]
  outcome: inactive
[9]
  AC50: 15.7 µM (active)
[10]
  AC50: 50 µM (active)
[11]
  outcome: inactive
[12]
  outcome: inactive
[13]
  outcome: inactive
[14]
  outcome: inactive
[15]
  outcome: inactive
[16]
  outcome: inactive
[17]
  outcome: inactive
[18]
  outcome: inactive
[19]
  outcome: inactive

## CNC(=O)Oc1cccc(N=CN(C)C)c1
[1]
  outcome: inactive
[2]
  outcome: inactive
[3]
  outcome: inactive
[4]
  outcome: inactive
[5]
  outcome: inactive
[6]
  outcome: inactive
[7]
  outcome: inactive
[8]
  outcome: inactive
[9]
  outcome: inactive
[10]
  outcome: inactive
[11]
  outcome: inactive
[12]
  outcome: inactive
[13]
  outcome: inactive
[14]
  outcome: inactive
[15]
  outcome: inactive
[16]
  outcome: inactive
[17]
  outcome: inactive
[18]
  outcome: inactive
[19]
  outcome: inactive

## O=[N+]([O-])c1c(Cl)c(Cl)c(Cl)c(Cl)c1Cl
[1]
  outcome: inactive
[2]
  outcome: inactive
[3]
  outcome: inactive
[4]
  outcome: inactive
[5]
  outcome: inactive
[6]
  outcome: inactive
[7]
  AC50: 36.7 µM (active)
[8]
  outcome: inactive
[9]
  AC50: 5.88 µM (active)
[10]
  outcome: inactive
[11]
  outcome: inactive
[12]
  outcome: inactive
[13]
  AC50: 34.3 µM (active)
[15]
  outcome: inactive
[16]
  outcome: inactive
[17]
  outcome: inactive
[18]
  outcome: inactive
[19]
  outcome: inactive
